D2 PAM-1: positive allosteric modulators of human D2 dopamine receptor | P14416 | HEK293 T-REx D2, calcium flux, EC20 dopamine potentiation | potentiation, % at 10 µM | 0.34% of 340,000 active | AID 485347;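 active = potentiation over 3 SD above the plate norm, cut at about 30% in these data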; note: 0% is about no effect
Target sequence (P14416 whole entry, looked up): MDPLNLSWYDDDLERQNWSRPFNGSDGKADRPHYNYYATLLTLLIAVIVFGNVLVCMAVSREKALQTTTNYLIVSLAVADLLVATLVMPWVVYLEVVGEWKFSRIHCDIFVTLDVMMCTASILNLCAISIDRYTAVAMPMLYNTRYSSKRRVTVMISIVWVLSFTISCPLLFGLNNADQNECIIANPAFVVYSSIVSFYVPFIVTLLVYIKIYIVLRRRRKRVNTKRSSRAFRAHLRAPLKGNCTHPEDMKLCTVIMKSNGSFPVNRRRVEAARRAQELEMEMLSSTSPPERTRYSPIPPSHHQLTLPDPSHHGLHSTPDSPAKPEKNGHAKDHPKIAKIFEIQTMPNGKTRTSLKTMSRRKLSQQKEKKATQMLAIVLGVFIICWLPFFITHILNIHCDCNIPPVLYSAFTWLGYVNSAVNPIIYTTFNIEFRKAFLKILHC
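Tetracycline-induced Hek293 Trex D2 cells, force-coupled to calcium, loaded with no-wash calcium dye. Compound added with 180 s kinetic read for agonism, then EC20 dopamine and a further 180 s read for potentiation.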
D2 antag: antagonizes the human D2 dopamine receptor; AID 485344; 2% of 340,000 active; inhibition, % at 10 µM; HEK293 TREx D2 cells, calcium flux, dopamine EC80; P14416; in the data active = inhibition above about 30%; inactive = below that, where a call was filed; note: 0% is about no effect
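Calcium flux kinetic readout in an inducible HEK293 TREx D2 line plated overnight at 30 C. After 180 s compound exposure, an EC80 dopamine challenge follows with another 180 s kinetic read to detect antagonism.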
D2 ag-1: activates the human D2 dopamine receptor; DiscoveRx PathHunter D2 beta-arrestin, luminescence, 90 min; 100% = 57 uM dopamine signal; activation, % (test concentration not listed); 0.084% of 360,000 active; AID 624465; in the data active = activation above about 40%
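Agonist mode: compounds alone added to overnight-plated D2 PathHunter cells for 90 min at 37 C, with 57 uM final dopamine (EC100) defining full response. Beta-arrestin recruitment detected by chemiluminescent reagent, read after 1 h at ambient temperature.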
D2 PAM-2: positive allosteric modulators of human D2 dopamine receptor | DiscoveRx D2 beta-arrestin cells, luminescence, 90 min; 100% = 57 uM dopamine signal | P14416 | potentiation, % (test concentration not listed) | 0.23% of 360,000 active; in the data active = potentiation above about 50%
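D2 cells co-treated with compound plus 50 nM dopamine (EC20) for 90 min at 37 deg C to detect potentiation. Beta-arrestin recruitment was read as enzyme-fragment luminescence after 1 h at ambient temperature. Full response was set by 57 uM dopamine.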
D2 ag-2: activates the human D2 dopamine receptor; P14416; HEK293 T-REx D2 cells, calcium flux agonist mode; activation, % at 2 µM; 0.53% of 340,000 active;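 active = activation over 3 SD above normal in the single-dose calcium agonist read, cut at about 30% in these data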; note: 0% is about no effect
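Agonism is scored from calcium flux in a force-coupled, inducible HEK293 cell line expressing D2, read kinetically for 180 s after compound addition against dopamine controls.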
* marks the source's active call; other numbers are inactive results; ? = inconclusive; . = no result shown. Only some compounds are listed: those with a hit (about 2.4% of all), similar ones and a draw of the others.

SMILES	D2 PAM-1	D2 antag	D2 ag-1	D2 PAM-2	D2 ag-2
O=C(N/N=C/C=C/c1ccccc1[N+](=O)[O-])c1cccs1	-22	39*	1	-18	-1
O=c1cc(-c2ccc(OCc3ccccc3)cc2)oc2cc(OCc3ccccc3)cc(OCc3ccccc3)c12	.	.	1	2	.
CCOC(=O)c1sc2nc3c(cc2c1N)COC(C)(CC)C3 (configuration not stated)	-6	13	0	-22	0
COCC(=O)N(Cc1nc2sc(C)c(C)c2c(=O)[nH]1)C1CCCCC1	12	31*	-4	-5	-2
Cc1ccc(S(=O)(=O)N[C@@H](CC(C)C)C(=O)N2CCC(C(=O)N[C@H](C(=O)O)C(C)C)CC2)cc1	.	.	-1	9	.
Cc1ccc(S(=O)(=O)NCCSc2ncccn2)cc1	-34	86*	-7	-4	0
NC(=O)c1cccc2c3c([nH]c12)CCCC3	-4	-6	-3	-17	0
COc1ccc(N2CCN(Cc3nc(N)nc(Nc4ccccc4OC)n3)CC2)cc1	9	8	-4	-4	0
Cc1ccc(S(N)(=O)=O)c(C)c1N1CCCC1=O	30*	-5	-7	-4	0
CCc1cc(C(=O)NCC(c2cccs2)N2CCOCC2)sc1C (configuration not stated)	-5	31*	-2	-38	0
Cc1ccc(NC(=O)CCn2nc(C)c(S(=O)(=O)N3CCCCC3)c2C)cc1Cl	-21	.	.	.	-4
Nc1ncnc(Nc2ccccn2)c1[N+](=O)[O-]	9	31*	-2	-7	0
O=c1c2c(n3cnnc3n1-c1ccccc1)-c1ccccc1CC21CCCCC1	-2	5	0	7	0
Cc1ccc(CC(=O)Nc2nncs2)cc1	0	47*	0	4	0
CCC(Oc1ccccc1)C(=O)NC1C(=O)N2C1SC(C)(C)C2C(=O)O (configuration not stated)	5	-1	4	4	0
COc1ccc(-c2cc(C)no2)cc1S(=O)(=O)NCCCN1CCCCCC1	-2	34*	-3	-35	0
Oc1cc2c(cc1CN1CCN(c3cccc(C(F)(F)F)c3)CC1)CCC2	-22	56*	0	-38	-1
Cc1ccc(S(=O)(=O)N(C)C)cc1NC(=O)CN1CCCC1	-27	-21	3	-22	0
CCc1ccc(OCc2n[nH]c(=S)n2C(C)CCCC(C)C)cc1 (configuration not stated)	3	48*	13	0	2
COc1ccc(NC(=O)C2(C)CCN2CCOc2ccccc2)cc1OC (configuration not stated)	.	.	8	1	.
COc1cc(C(=O)NCCc2ccc(S(=O)(=O)N3CCCC3)cc2)cc(OC)c1OC	-29	58*	-19	-7	0
CCCOc1ccc(CN(C(=O)Cc2coc3ccc(CC)cc23)C2CCS(=O)(=O)C2)cc1 (configuration not stated)	7	.	.	.	2
COc1ccc(CN([C@H](CO)CC(C)C)S(=O)(=O)N(Cc2ccccc2)[C@H](CO)CC(C)C)cc1	.	.	1	-7	.
CC1=C(C(=O)Nc2ccccc2)C(c2ccccn2)n2nc(SCc3ccccc3)nc2N1 (configuration not stated)	-6	.	.	.	0
N#Cc1ccc(NC(=O)Cn2c3[n+](c4ccc(C(F)(F)F)cc42)CCCCC3)cc1	-12	-17	-4	-18	0
SMILES	D2 PAM-1	D2 antag	D2 ag-1	D2 PAM-2	D2 ag-2
Cc1ccccc1CC(=O)NC1CCN(Cc2ccccc2)CC1	-37	56*	-1	-24	0
O=C(NC1CCN(Cc2ccccc2)CC1)c1[nH]c(C(F)(F)F)nc1-c1ccccc1	.	.	?	-4	.
COc1cccc(/C=C/C(=O)OCC(=O)c2ccc3c(c2)NC(=O)CO3)c1	17	42*	0	-5	0
Fc1ccccc1N1CCN(c2ncnc3c2nc2n3CCCCC2)CC1	6	.	.	.	-1
CN(CC(=O)Nc1cccc(C#N)c1)Cc1ccc(Cl)cc1	-11	68*	3	-31	0
COc1ccc(NC(=O)C2CCCN(c3ncnc4c3nc3n4CCCCC3)C2)c(OC)c1 (configuration not stated)	-5	.	.	.	-1
Cc1cccc(C)c1NC(=O)Cn1nc(C)c2sc3ccccc3c2c1=O	-3	.	.	.	-1
CC(=O)Nc1sc(N/N=C\c2ccco2)nc1-c1cccs1	-10	9	?	78*	1
CC1=NC(C)(C)Cc2cc(C)c(C)cc21	-6	1	1	5	1
COc1cccc(C(NC(C)=O)c2nc(-c3ccccc3C)cs2)c1 (configuration not stated)	.	.	78*	-3	.
Nc1ncnc2c1ncn2[C@@H]1O[C@H](C(=O)N2CCC[C@@H]2C(=O)OCc2ccccc2)[C@@H](O)[C@H]1O	.	.	-4	-8	.
Cc1ccc(C(=O)NC(=S)Nc2ccc(Oc3ccc(Cl)cc3)cc2)cc1	37*	0	-3	-4	0
Cc1ccc(C#N)c(SCCN2CCCCC2)n1	-10	34*	-2	-21	0
COc1ccccc1N1CCN(S(=O)(=O)c2c(C)sc3ncn(CC(=O)Nc4ccc(C(F)(F)F)cc4)c(=O)c23)CC1	10	.	.	.	0
Fc1ccc(N2CCN(Cc3cn[nH]c3-c3ccccc3)CC2)cc1	-14	-4	1	-15	6
COc1cc(C)nc(SCC(N)=O)n1	.	33*	-2	16	3
O=C(O)CC1SC(=Nc2ccccc2)N(c2ccccc2)C1=O (configuration not stated)	0	43*	0	1	1
CC(COc1ccccc1)N1CCC(CO)(CCc2ccccc2)CC1 (configuration not stated)	-17	52*	-1	-15	17
CCCCCc1c(C)nc(N2CCc3ccccc3C2)[nH]c1=O	-14	32*	-4	-16	-2
Cc1csc(-c2ccc3cc(Cl)cc(Cl)c3n2)n1	.	.	-2	5	.
CCOC(=O)c1ccc(NC(=S)N(CCCN2CCCC(C)C2)Cc2cccs2)cc1 (configuration not stated)	-32	40*	-3	-28	3
CC(=O)C(=Nc1ccc(Cl)cc1Cl)NNc1cccc(Cl)c1	-6	-15	?	125*	-1
O=C(COC(=O)/C=C/c1cccc([N+](=O)[O-])c1)Nc1ccc(Cl)cn1	13	39*	-2	-3	0
CCOC(=O)C(NC(=O)c1ccccc1)=C1C=C(C)OC(C)=C1	30*	12	-1	-3	0
Cc1ccccc1-c1nnc(SCC(=O)Nc2cccnc2Cl)o1	.	.	0	-6	.
CN(C(=O)c1ccc(NC(=O)C2CCN(C(=O)OC(C)(C)C)CC2)cc1)C1CCC1	.	.	-2	-8	.
CC1Oc2ccccc2N(CC(=O)NC2CC2)C1=O (configuration not stated)	.	33*	3	-4	1
CCOC(=O)C1CCCN(S(=O)(=O)c2ccc(N3CCCCS3(=O)=O)cc2)C1 (configuration not stated)	5	.	.	.	2

Assay outcomes deposited in PubChem by National Center for Advancing Translational Sciences (NCATS).
